An excerpt weighted towards active compounds, which were near 0.3% of everything screened.
hcGAS lum = inhibitors of human cGAS. Q8N884. recombinant h-cGAS, ATP depletion, Kinase-Glo luminescence. inhibition, % at 12.5 µM. 290,000 compounds, 0.081% hits;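 note: 0% = vehicle reaction and 100% = reaction without DNA for no activity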
Target sequence (Q8N884 whole entry, looked up): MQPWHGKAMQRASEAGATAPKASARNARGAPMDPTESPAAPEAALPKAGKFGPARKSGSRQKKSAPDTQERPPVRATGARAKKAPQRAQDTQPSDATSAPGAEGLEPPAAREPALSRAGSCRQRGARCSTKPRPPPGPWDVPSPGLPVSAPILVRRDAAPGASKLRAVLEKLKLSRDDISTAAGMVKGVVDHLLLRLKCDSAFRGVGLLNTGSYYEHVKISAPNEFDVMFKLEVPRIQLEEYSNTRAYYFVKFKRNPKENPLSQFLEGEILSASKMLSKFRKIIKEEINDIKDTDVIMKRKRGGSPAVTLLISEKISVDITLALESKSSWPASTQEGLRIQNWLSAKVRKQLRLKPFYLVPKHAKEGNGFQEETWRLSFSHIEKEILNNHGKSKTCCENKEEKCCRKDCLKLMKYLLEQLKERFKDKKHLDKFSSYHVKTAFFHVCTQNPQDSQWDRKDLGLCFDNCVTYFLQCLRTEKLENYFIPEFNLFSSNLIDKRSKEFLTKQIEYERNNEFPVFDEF
NPYLR7 ag = mosquito NPYLR7 agonism; 270,000 compounds, 0.15% hits; HEK293T NPYLR7/Galpha15, GCaMP6s calcium fluorescence; activation, % at 10 µM; in the data active = activation above about 40%;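 note: 0% = vehicle and 100% = reference agonist at the receptor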
mcGAS inh = blocks mouse cGAS activity; Q8C6L5; 160,000 compounds, 0.15% hits; recombinant cGAS, Kinase-Glo ATP depletion luminescence; inhibition, % at 12.5 µM;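 note: 0% = negative control wells and 100% = reference inhibitor with no enzyme activity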
An asterisk follows results filed as active; x = no result given; ! = not active in a repeat. Cut-off read from the data, not from the text of the source, unless noted: active = inhibition above about 40%; inactive = the rest.

SMILES	hcGAS lum	NPYLR7 ag	mcGAS inh
c1ccc(-n2nnnc2CSc2nnc(C3CC3)n2-c2ccccc2)cc1	-4.0	-2.0	x
C=CCNC(=O)c1ccccc1N1CCC(NC(=O)COC)CC1	-7.4	-0.7	54.5*
C#CCOCC(O)CN(Cc1cccn1Cc1ccccc1C)C1CC1 (configuration not stated)	-4.6	35.2	41.1*
CCOC(=O)C1CCCN(c2nc3nonc3nc2N2CCSCC2)C1 (configuration not stated)	-9.2	44.8*!	-3.5
O=C(NN=Cc1ccccc1C(F)(F)F)c1ccco1	-2.0	-2.4	-1.4
COc1cc(C(=O)C=Cc2cc(OC)c(O)c([N+](=O)[O-])c2)ccc1O	-7.2	-7.8	x
CC1(C)OC2OC(C(O)c3cc(O)c4c(c3O)C(=O)c3ccccc3C4=O)C(C)(O)C2O1 (configuration not stated)	24.3	105.8*	x
N#CCCNN=Cc1cc(I)c(O)c(I)c1	54.7*	-1.0	99.0*
C#CCN1C(=O)SC(=Cc2ccc(N3CCCCC3)o2)C1=O	-7.5	121.9*	-3.3
CCOc1ccc(S(=O)(=O)Nc2cc(Sc3ncn[nH]3)c(O)c3ccccc23)cc1	-6.7	-10.0	7.9
CN(CCCc1ccccc1)C(=O)c1[nH]ncc1Br	-12.1	6.8	-7.7
COc1c(C)cnc(-c2[nH]c3cccc(F)c3c2C)c1C	4.8	1.5	x
COC(=O)C(C)Sc1nc2sc3c(c2c(=O)n1Cc1ccccc1)CCC3 (configuration not stated)	10.4	-6.5	x
O=C1c2c(O)ccc(O)c2C(=O)c2c(NCCNCCO)ccc(NCCNCCO)c21	42.2*!	-5.1	76.5*
CCC1CN(C(=O)c2cc(C(C)C)on2)CCC(=O)N1Cc1ccccc1 (configuration not stated)	-2.9	62.4*	x
Cc1ccc(CN(C(=O)c2cc3cc(Cl)ccc3[nH]2)C(C)C)o1	-5.8	118.4*	x
O=C(c1occc1CN1C(=O)Cc2ccccc21)N1CCCCCC1	2.3	-3.2	x
O=c1oc(-c2ccccc2Br)nc2ccccc12	-1.5	18.8	-4.8
CCc1cccc2c(C(CC(=O)NCCCN3CCOCC3)c3cccc(C(F)(F)F)c3)c[nH]c12 (configuration not stated)	-12.1	x	-10.3
Cc1cc(C)nc(SCc2cc(=O)c(OC(=O)Cc3ccc(Cl)cc3)co2)n1	-1.4	-10.4	31.1
NC(=O)C1CCC(CNC(=O)CCCOc2ccccc2Cl)CC1 (configuration not stated)	-3.6	1.0	x
Cc1noc(C)c1NC(=O)C(C)(C)Oc1cccc(Cl)c1	-2.8	5.5	x
Cc1[nH]c(/C=C2\C(=O)Nc3ccc(S(=O)(=O)N(C)c4cccc(Cl)c4)cc32)c(C)c1C(=O)N1CCN(C)CC1	-0.5	41.2	-1.3
Cn1cccc1C(=O)N1CCn2c(nnc2C(=O)NCC2CC2)C1	-3.7	5.2	x
CCCc1nc(C(=O)N2CCCC(c3[nH]ncc3CC)C2)cs1 (configuration not stated)	-4.6	-0.2	-21.5
SMILES	hcGAS lum	NPYLR7 ag	mcGAS inh
O=[N+]([O-])c1ccc2nc(C(F)(F)F)[nH]c2c1	41.4*	11.7	x
COc1cc(Cl)c(C)cc1NC(=O)C1CCN(C(=O)C2CC2)CC1	-20.2	2.9	x
CCOC(=O)N1CCN(c2ccc(/C=C(\C#N)c3nc4ccccc4[nH]3)o2)CC1	-6.8	102.5*	x
C=C1CC(=O)C2=C(C)C[C@H](O)[C@@H]3[C@H](OC(=O)[C@@H]3C)[C@@H]12	5.2	-3.1	0.7
CCOC(=O)CCC(=O)N1CCN(c2nc(-c3cccc(C)c3)nc(C)c2CC)CC1	-2.3	4.4	-7.9
CC1=C(C(=O)OC(C)C)C(c2cccc(O)c2)C2=C(CC(c3ccccc3)CC2=O)N1 (configuration not stated)	-3.4	1.7	-4.1
COc1ccc(C=CC(=O)c2cccs2)cc1O	-12.4	15.1	55.3*
Cc1c(C(=O)O)cnc2c([N+](=O)[O-])cnn12	41.1*	-12.0	15.0
NC(=O)c1c(SCc2ccccc2)sc2c(O)cc(=O)[nH]c12	-7.7	9.9	-5.7
Cn1c(SCc2nnc(-c3ccc(Cl)cc3)o2)nnc1-c1ccc(Cl)cc1	3.8	2.9	x
CSc1ncccc1C(=O)N1CC(=O)N(C2CCCCC2)CC(OCc2ccncc2)C1 (configuration not stated)	-4.4	14.2	-15.0
Cc1ccc(C(=O)Nc2ccc(S(=O)(=O)O)c3cc(S(=O)(=O)O)cc(S(=O)(=O)O)c23)cc1NC(=O)c1cccc(NC(=O)Nc2cccc(C(=O)Nc3cc(C(=O)Nc4ccc(S(=O)(=O)O)c5cc(S(=O)(=O)O)cc(S(=O)(=O)O)c45)ccc3C)c2)c1	79.6*	-0.6	80.3*
O=C1NC(=S)SC1=Cc1ccc(C(=O)O)cc1	33.1	13.4	64.7*
COc1ccc(C2c3sc(=O)[nH]c3SC3C(=O)NC(=O)C32)cc1 (configuration not stated)	-8.7	6.5	x

Bioassay records deposited in PubChem by Fisher Drug Discovery Resource Center.
